Measured values reported in PubChem BioAssay (EPA / NIEHS).
Records with an inconclusive call do not appear. Activity calls are given as the source filed them. Rule for the calls: active = hit-call score of the fitted dose curve at least 0.9, where 1 is the maximum; inconclusive = response in the unintended direction; inactive = score below 0.9.

Legend:
[1] = biological target: rat Neurokinin-1 Receptor (NK1), Tacr1 (gene 24807) (UniProt P14600); test: NVS_GPCR_rNK1: NovaScreen (NVS) G Protein-Coupled Receptor Assay for rat Neurokinin-1 Receptor (NK1) (AID 2283309)
Procedure, shortened: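 Rat submaxillary gland membranes; radioligand displacement read by filter-based scintillation counting after 1 h. Primary screen in duplicate at 25 uM; actives retested in concentration series; loss of binding fitted versus DMSO.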

[2] = biological target: rat Adrenergic Receptor, Alpha 2 (Adra2), Non-selective Binding, Adra2a (gene 25083) (UniProt P22909); test: NVS_GPCR_rAdra2_NonSelective: NovaScreen (NVS) G Protein-Coupled Receptor Assay for rat Adrenergic Receptor, Alpha 2 (Adra2), Non-selective Binding (AID 2283299)
Procedure, shortened: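 Rat cortical membranes, radioligand competitive displacement read by filter-based scintillation counting 1.25 hours after dosing. Primary screen in duplicate at 25 uM; actives followed up in concentration series.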

[3] = biological target: Adra2b (gene 24174) (UniProt P19328); test: NVS_GPCR_rmAdra2B: NovaScreen (NVS) G Protein-Coupled Receptor Assay for hybird cells Adrenergic, Alpha 2B Receptor (Adra2B) (AID 2283306)
Procedure, shortened: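 Radioligand filter-binding assay on membrane proteins from neuroglioma/blastoma hybrid cells (rodent), 1 h after dosing; scintillation counting, loss of signal vs DMSO. Primary screen in duplicate at 25 uM, actives then run in concentration series.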

[4] = biological target: rat Gamma-Aminobutyric Acid Type B Receptor (GABBR), Gabbr1 (gene 81657) (UniProt Q9Z0U4); test: NVS_GPCR_rGABBR: NovaScreen (NVS) G Protein-Coupled Receptor Assay for rat Gamma-Aminobutyric Acid Type B Receptor (GABBR) (AID 2283301)
Procedure, shortened: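 Radioligand displacement on rat cortical membranes, 1 h, filter-based scintillation counting. Primary screen at 25 uM in duplicate; compounds passing threshold re-tested in concentration-response up to 50 uM; loss of binding fitted against DMSO.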

[5] = biological target: Metabotropic glutamate receptor 1 (Rattus norvegicus) (UniProt P23385); test: NVS_GPCR_rmMGluR1: NovaScreen (NVS) G Protein-Coupled Receptor Assay for rat Glutamate Metabotropic Receptor 1 (MGluR1) (AID 2283305)
Procedure, shortened: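 Rat cerebellum membrane preparation, radioligand displacement binding read by filter-based scintillation counting 1 hour after dosing. Initial duplicate single-point screen at 25 uM, then concentration-response up to 50 uM; loss of signal versus DMSO baseline scored.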

[6] = biological target: rat Neurokinin-3 Receptor (NK3), Tacr3 (gene 24808) (UniProt P16177); test: NVS_GPCR_rNK3: NovaScreen (NVS) G Protein-Coupled Receptor Assay for rat Neurokinin-3 Receptor (NK3) (AID 2283310)
Procedure, shortened: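 Rat cortical membranes; radioligand binding with filtration and scintillation counting, 2 h after dosing. Primary screen in duplicate at 25 uM, then concentration-response up to 50 uM; loss of binding signal relative to DMSO.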

[7] = biological target: rat Somatostatin Receptor (SST), Sstr1 (gene 25033) (UniProt P28646); test: NVS_GPCR_rSST: NovaScreen (NVS) G Protein-Coupled Receptor Assay for rat Somatostatin Receptor (SST) (AID 2283314)
Procedure, shortened: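 Rat forebrain membranes; radioligand displacement read by filter-based scintillation counting 1 h after dosing. Primary screen in duplicate at 25 uM. Actives (e.g., 30% inhibition) were rerun as concentration-response to 50 uM max and fitted against DMSO.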

[8] = biological target: rat Glutamate Metabotropic Receptor 5 (MGluR5), Grm5 (gene 24418) (UniProt P31424); test: NVS_GPCR_rmMGluR5: NovaScreen (NVS) G Protein-Coupled Receptor Assay for rat Glutamate Metabotropic Receptor 5 (MGluR5) (AID 2283307)
Procedure, shortened: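 Rat whole-brain membrane preparation; filter-based radioligand binding read by scintillation counting, 1.5 h after dosing. Single-point screen at 25 uM in duplicate; hits over threshold (e.g. 30% inhibition) retested in concentration-response up to 50 uM; loss of signal vs DMSO.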

Sequence of Adra2b (gene 24174) (P19328 whole entry, looked up): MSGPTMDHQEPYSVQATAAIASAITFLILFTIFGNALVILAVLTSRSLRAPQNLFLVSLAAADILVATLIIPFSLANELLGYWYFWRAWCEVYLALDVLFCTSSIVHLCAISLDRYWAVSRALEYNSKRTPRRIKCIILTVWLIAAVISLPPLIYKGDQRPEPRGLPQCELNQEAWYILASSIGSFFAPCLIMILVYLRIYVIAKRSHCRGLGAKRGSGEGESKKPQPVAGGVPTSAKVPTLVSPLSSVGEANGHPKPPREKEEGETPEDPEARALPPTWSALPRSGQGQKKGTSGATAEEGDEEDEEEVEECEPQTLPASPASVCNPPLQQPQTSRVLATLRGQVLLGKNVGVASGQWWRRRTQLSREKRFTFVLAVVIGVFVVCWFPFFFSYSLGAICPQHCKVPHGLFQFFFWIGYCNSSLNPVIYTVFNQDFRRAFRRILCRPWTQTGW
Sequence of rat Gamma-Aminobutyric Acid Type B Receptor (GABBR), Gabbr1 (gene 81657) (Q9Z0U4 whole entry, looked up): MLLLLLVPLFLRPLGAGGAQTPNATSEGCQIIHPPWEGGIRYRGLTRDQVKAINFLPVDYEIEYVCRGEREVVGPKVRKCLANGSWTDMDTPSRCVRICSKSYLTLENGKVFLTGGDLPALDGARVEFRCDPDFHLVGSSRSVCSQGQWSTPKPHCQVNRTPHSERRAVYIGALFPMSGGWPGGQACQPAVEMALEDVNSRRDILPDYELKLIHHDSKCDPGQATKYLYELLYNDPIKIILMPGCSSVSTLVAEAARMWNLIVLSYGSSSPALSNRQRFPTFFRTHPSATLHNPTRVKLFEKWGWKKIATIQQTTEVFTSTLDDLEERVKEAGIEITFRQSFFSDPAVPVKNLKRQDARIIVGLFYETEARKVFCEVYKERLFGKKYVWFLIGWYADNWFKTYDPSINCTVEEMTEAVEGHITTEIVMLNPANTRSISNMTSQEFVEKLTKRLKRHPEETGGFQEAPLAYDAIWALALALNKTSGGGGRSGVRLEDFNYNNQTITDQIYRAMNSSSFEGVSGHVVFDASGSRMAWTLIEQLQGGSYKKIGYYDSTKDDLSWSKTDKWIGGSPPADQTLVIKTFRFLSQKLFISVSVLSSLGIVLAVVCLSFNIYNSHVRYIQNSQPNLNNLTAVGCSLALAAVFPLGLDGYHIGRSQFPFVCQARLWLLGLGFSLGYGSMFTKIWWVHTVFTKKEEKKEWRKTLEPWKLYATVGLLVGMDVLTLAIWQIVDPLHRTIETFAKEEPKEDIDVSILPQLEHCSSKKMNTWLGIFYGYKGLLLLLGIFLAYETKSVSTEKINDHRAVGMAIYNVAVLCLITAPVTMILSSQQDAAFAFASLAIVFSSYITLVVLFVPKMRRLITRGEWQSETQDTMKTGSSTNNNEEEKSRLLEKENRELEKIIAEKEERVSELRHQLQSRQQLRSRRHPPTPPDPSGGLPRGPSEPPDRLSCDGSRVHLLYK
Sequence of rat Adrenergic Receptor, Alpha 2 (Adra2), Non-selective Binding, Adra2a (gene 25083) (P22909 whole entry, looked up): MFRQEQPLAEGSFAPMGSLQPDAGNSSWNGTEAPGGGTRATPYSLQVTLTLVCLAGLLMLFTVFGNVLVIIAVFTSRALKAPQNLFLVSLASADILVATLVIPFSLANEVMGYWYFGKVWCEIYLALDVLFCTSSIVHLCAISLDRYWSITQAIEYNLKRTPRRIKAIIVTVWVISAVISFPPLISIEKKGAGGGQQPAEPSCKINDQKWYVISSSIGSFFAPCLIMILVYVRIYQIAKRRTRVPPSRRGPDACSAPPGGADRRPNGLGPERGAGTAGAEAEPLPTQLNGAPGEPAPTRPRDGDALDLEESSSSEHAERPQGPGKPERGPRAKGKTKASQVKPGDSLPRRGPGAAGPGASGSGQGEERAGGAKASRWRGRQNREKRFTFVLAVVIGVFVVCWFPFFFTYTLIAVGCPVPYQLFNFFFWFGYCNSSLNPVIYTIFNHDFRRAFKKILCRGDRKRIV
Sequence of rat Neurokinin-1 Receptor (NK1), Tacr1 (gene 24807) (P14600 whole entry, looked up): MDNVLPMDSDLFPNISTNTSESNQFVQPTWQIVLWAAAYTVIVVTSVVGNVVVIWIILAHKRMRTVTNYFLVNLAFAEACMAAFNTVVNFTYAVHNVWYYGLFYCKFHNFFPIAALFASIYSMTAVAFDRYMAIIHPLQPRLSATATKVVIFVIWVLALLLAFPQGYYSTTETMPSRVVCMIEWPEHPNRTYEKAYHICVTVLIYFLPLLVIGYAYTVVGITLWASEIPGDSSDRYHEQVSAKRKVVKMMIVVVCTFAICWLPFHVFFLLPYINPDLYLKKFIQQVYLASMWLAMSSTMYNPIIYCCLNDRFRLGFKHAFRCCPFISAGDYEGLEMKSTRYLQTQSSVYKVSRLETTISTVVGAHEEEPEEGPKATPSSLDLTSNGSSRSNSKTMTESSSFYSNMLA
Sequence of rat Neurokinin-3 Receptor (NK3), Tacr3 (gene 24808) (P16177 whole entry, looked up): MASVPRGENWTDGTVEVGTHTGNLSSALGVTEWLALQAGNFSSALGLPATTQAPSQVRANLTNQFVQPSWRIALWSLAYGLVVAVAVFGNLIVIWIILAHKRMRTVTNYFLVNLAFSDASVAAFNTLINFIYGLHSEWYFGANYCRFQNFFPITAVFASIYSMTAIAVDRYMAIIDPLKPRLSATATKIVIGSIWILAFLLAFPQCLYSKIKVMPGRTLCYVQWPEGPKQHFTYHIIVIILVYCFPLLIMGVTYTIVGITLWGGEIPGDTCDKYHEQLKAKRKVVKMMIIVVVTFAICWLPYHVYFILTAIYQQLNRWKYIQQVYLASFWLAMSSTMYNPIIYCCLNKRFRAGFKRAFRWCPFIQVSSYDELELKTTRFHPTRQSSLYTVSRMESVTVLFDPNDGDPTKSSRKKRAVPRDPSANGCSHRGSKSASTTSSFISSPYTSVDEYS
Sequence of Metabotropic glutamate receptor 1 (Rattus norvegicus) (P23385 whole entry, looked up): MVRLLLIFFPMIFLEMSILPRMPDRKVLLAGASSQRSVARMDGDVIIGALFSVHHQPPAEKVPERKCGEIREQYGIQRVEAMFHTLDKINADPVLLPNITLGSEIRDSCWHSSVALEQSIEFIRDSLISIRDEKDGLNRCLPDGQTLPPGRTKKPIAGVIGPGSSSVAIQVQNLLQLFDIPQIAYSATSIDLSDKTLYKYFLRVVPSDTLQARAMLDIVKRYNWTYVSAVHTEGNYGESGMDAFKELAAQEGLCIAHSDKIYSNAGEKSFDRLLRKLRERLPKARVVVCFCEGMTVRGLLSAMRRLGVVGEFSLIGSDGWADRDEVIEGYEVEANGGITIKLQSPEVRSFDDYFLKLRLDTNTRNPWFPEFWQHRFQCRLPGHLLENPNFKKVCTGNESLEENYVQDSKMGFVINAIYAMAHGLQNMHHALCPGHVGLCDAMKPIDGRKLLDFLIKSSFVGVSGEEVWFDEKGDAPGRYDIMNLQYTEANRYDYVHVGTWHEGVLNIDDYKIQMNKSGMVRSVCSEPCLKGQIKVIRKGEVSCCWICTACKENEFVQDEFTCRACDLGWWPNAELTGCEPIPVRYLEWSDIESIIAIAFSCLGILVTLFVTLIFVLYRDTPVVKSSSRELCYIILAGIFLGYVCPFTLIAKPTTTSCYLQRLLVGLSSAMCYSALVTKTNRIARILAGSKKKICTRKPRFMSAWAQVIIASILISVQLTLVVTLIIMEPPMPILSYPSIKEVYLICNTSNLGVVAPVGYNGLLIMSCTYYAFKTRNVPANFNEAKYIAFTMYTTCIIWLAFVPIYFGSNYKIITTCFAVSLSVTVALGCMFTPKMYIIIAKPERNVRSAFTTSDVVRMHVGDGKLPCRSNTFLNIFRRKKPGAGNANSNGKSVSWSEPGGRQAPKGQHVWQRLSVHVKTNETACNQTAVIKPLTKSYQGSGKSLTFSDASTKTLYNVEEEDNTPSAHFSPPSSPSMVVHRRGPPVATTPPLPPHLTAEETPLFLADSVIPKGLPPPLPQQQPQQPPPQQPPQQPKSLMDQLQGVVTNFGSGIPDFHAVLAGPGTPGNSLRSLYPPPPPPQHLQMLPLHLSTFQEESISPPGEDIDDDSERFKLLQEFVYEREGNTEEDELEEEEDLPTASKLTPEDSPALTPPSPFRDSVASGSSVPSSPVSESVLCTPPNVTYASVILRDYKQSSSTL
Sequence of rat Somatostatin Receptor (SST), Sstr1 (gene 25033) (P28646 whole entry, looked up): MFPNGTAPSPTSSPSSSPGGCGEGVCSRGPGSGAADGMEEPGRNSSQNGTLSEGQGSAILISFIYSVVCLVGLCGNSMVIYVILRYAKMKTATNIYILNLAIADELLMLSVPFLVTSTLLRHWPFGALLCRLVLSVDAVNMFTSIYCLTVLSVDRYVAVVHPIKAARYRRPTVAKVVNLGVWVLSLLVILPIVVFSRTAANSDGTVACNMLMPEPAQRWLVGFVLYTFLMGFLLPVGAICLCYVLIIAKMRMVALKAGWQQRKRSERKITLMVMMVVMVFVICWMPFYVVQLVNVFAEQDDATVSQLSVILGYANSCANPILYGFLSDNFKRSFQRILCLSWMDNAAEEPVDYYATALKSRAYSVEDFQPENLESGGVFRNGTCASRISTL

For `CCCOc1ccc(S(=O)(=O)N2CCN(CC)CC2)cc1-c1nc2c(CC)n(Cc3ccccn3)nc2c(=O)[nH]1`, the AC50 [1] was 12.6 µM (active).

`CCCCCCCCN(C)C` was tested, and the outcome [2] was “inactive” and the outcome [3] was “inactive”.

For `CCCCCCCCCC`, the outcome [4] was “inactive”, the outcome [5] was “inactive” and the outcome [3] was “inactive”. For the same molecule, the outcome [6] was “inactive” and the AC50 [7] was 2.19 µM (active).

With `NC(=O)N1c2ccccc2C=Cc2ccccc21` the outcome [4] was “inactive”.

In the case of `CC[C@H](C)C(=O)O[C@H]1C[C@H](O)C=C2C=C[C@H](C)[C@H](CC[C@@H](O)C[C@@H](O)CC(=O)O)[C@H]21`, the outcome [8] is reported as “inactive”.
